From PubChem BioAssay (NCI)
The panel holds about 83,000 compounds, 20% with a hit somewhere; the sample as a whole holds those more often.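 For each line, cells grew in 96-well plates with the test compound present at a single concentration for 48 hours.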 Active and inactive are the calls of the source. The calls were made as follows: active = growth percent below 10; inactive = the rest.

Tests used:
Assay in all cases: NCI-60 one-dose screen, 48 h (100 = growth as untreated, 0 = no growth, -100 = all killed)
Settings in all cases: 10 µM unless noted
[1] = tested on: DU-145 prostate
[2] = tested on: K-562 leukemia
[3] = tested on: MALME-3M melanoma
[4] = tested on: MDA-MB-231 breast
[5] = tested on: RXF 393 renal
[6] = tested on: SF-268 CNS
[7] = tested on: SF-295 CNS
[8] = tested on: SF-539 CNS
[9] = tested on: UACC-257 melanoma
[10] = tested on: M14 melanoma
[11] = tested on: HCT-15 colon
[12] = tested on: HT29 colon
[13] = tested on: SNB-75 CNS
[14] = tested on: SNB-19 CNS
[15] = tested on: U251 CNS
[16] = tested on: PC-3 prostate
[17] = tested on: SK-MEL-5 melanoma
[18] = tested on: UACC-62 melanoma
[19] = tested on: LOX IMVI melanoma
[20] = tested on: SK-MEL-28 melanoma

Measured: growth

CS(=O)(=O)Nc1cncc(-c2ccc3ncnc(Nc4ccc(F)c(Cl)c4)c3c2)c1
inactive: [1] 36.5% | [2] 35.3% | [3] 44.1% | [4] 54.6% | [5] 24.9% | [6] 41.5% | [7] 44.5% | [8] 32.5% | [9] 35.2% | [10] 52.5% | [11] 51.1% | [12] 20.7% | [13] 33% | [14] 42.9% | [16] 34.5% | [18] 34.6% | [19] 28.3% | [20] 42.7%
active: [15] 8.79% | [17] -50.1%

CCOC(=O)/C=C/c1c(C)[nH]c(=O)[nH]c1=O
inactive: [1] 21% | [2] 101% | [3] 172% | [4] 93.1% | [5] 89.3% | [6] 96% | [7] 76.5% | [8] 98.9% | [9] 109% | [10] 97.5% | [11] 21.3% | [12] 31.4% | [13] 110% | [14] 93.4% | [15] 81.2% | [16] 80.9% | [17] 90.7% | [18] 87.6% | [19] 82.6% | [20] 117%

CN1CCN(c2ccc(NC(=O)c3cncnc3Nc3ccc4c(ccn4Cc4cccc(F)c4)c3)cc2)CC1
active: [2] 2.74% | [3] -82.6% | [10] -59.3% | [11] -6.2% | [12] -39.8% | [15] 6.24% | [19] -80.9% | [20] -85.2%
inactive: [1] 54% | [4] 11.9% | [5] 31% | [6] 71% | [7] 80.8% | [8] 45% | [9] 65.4% | [13] 67.4% | [14] 77.7% | [16] 66.2% | [17] 59.6% | [18] 54.3%

O=C(CN1C(=O)NC2NC(=O)NC21)N/N=C/c1ccc(Cl)cc1Cl (stereo not given)
inactive: [1] 113% | [2] 105% | [3] 106% | [4] 109% | [5] 117% | [6] 99.6% | [7] 101% | [8] 93.3% | [9] 114% | [10] 104% | [11] 104% | [12] 110% | [13] 82.8% | [14] 102% | [15] 112% | [16] 103% | [17] 99.5% | [18] 99% | [19] 103% | [20] 109%

O=C1NC(=O)c2c1c1c3ccccc3[nH]c1c1oc3cc(Br)ccc3c21
inactive: [1] 90.2% | [2] 55% | [3] 87% | [4] 80.5% | [5] 88.1% | [6] 76.4% | [7] 52.8% | [8] 96.9% | [9] 96.4% | [10] 65.8% | [11] 70.4% | [12] 76.9% | [13] 31.4% | [14] 72.8% | [15] 65.5% | [16] 42.3% | [17] 55.9% | [18] 48.5% | [19] 59.9% | [20] 92.6%

CCOC(=O)C(=Cc1cccc(C#N)c1)C(=O)OCC
active: [19] -44.1%
inactive: [1] 48% | [2] 22.7% | [3] 49.9% | [4] 55.4% | [5] 33.5% | [6] 64.1% | [7] 95.9% | [8] 62.9% | [9] 69.6% | [10] 62.3% | [11] 39% | [12] 20% | [13] 60.2% | [14] 85.1% | [15] 76.1% | [16] 62.8% | [17] 85.8% | [18] 53.4% | [20] 50.3%

COc1cc(C(=O)c2c(-c3ccccc3)oc3c(OC)cccc23)cc(OC)c1O
active: [5] -6.63% | [7] 2.85% | [8] -13.2% | [12] 6.79%
inactive: [1] 23% | [2] 13.4% | [3] 47.4% | [4] 17% | [6] 46.5% | [9] 71.4% | [10] 16.3% | [11] 13.5% | [13] 22.2% | [14] 25.8% | [15] 18.8% | [16] 23.5% | [17] 19.7% | [18] 39.3% | [19] 16.1% | [20] 62.7%

CCCCC(=O)Nc1ncc(Cc2ccccc2Cl)s1
inactive: [1] 67.2% | [2] 24.8% | [3] 52.1% | [4] 53.3% | [5] 31.3% | [6] 69.6% | [7] 45.7% | [8] 39.2% | [9] 55.3% | [10] 21.8% | [11] 24.8% | [12] 11% | [13] 25.3% | [14] 48.7% | [15] 32% | [16] 68.8% | [17] 37.6% | [18] 32.4% | [19] 40.2% | [20] 57.7%
